Assays:
Assay in all cases: log2 ratio of Biotin-Ahx-Ub-VS probe labelling (fragment/DMSO); higher = less target engagement (more negative = stronger competition), active = hit call of the paper (q ≤ 0.05, log2 ratio ≤ -1)
Settings in all cases: compound concentration: 200 uM; treatment time: 3 h
USP42 = target: T1, USP42 (UniProt Q9H9J4)
T1 sequence (whole entry): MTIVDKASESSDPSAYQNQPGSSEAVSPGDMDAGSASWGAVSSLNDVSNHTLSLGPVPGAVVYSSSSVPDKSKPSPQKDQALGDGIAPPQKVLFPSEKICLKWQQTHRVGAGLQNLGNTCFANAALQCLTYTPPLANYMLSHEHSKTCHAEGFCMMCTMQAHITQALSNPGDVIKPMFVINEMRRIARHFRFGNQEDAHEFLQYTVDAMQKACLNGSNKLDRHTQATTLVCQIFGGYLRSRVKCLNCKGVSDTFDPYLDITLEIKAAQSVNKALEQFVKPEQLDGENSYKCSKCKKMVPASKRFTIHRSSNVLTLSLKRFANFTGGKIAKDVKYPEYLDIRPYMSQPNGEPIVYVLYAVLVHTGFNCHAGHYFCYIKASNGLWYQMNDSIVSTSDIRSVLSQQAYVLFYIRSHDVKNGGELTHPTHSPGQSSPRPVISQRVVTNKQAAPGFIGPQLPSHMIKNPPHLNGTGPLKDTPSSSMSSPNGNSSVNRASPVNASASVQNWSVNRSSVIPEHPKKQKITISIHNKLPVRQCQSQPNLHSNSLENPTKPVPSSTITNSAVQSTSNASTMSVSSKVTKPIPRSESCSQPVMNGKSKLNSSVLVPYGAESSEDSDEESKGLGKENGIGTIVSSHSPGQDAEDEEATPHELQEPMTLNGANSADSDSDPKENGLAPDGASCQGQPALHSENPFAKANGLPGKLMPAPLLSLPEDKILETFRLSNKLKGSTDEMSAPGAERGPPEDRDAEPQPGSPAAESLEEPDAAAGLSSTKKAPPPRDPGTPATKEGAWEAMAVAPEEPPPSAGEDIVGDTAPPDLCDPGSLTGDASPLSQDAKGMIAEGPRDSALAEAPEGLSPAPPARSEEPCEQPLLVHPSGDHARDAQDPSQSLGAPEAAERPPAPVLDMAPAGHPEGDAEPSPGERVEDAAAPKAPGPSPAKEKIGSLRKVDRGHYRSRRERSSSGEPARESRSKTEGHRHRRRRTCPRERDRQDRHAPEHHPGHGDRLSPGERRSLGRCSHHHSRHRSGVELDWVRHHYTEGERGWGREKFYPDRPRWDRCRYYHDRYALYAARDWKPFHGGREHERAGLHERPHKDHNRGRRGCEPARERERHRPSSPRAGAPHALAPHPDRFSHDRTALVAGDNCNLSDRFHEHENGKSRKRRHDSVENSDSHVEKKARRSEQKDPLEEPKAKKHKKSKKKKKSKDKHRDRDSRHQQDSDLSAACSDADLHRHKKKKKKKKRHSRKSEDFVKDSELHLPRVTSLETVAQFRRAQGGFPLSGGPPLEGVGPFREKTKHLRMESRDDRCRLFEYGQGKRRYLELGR
Summary of the method: (§1)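 Labelled DUBs were enriched with NeutrAvidin, digested with LysC and trypsin, and run by diaPASEF LC-MS/MS. The labelling used Biotin-Ahx-Ub-VS at 0.5 µM final for 1 h on HEK293T lysate (495 µg per sample) previously treated in triplicate with fragment at 200 µM or vehicle for 3 h. Values are average log2 fragment/vehicle ratios by unpaired t-test on global-median-normalised Spectronaut quantities of proteins with ≥2 unique peptides.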

USP46 = USP46 (UniProt P62068)
Summary of the method: as §1

USP47 = target: T2, USP47 (UniProt Q96K76)
T2 sequence (whole entry): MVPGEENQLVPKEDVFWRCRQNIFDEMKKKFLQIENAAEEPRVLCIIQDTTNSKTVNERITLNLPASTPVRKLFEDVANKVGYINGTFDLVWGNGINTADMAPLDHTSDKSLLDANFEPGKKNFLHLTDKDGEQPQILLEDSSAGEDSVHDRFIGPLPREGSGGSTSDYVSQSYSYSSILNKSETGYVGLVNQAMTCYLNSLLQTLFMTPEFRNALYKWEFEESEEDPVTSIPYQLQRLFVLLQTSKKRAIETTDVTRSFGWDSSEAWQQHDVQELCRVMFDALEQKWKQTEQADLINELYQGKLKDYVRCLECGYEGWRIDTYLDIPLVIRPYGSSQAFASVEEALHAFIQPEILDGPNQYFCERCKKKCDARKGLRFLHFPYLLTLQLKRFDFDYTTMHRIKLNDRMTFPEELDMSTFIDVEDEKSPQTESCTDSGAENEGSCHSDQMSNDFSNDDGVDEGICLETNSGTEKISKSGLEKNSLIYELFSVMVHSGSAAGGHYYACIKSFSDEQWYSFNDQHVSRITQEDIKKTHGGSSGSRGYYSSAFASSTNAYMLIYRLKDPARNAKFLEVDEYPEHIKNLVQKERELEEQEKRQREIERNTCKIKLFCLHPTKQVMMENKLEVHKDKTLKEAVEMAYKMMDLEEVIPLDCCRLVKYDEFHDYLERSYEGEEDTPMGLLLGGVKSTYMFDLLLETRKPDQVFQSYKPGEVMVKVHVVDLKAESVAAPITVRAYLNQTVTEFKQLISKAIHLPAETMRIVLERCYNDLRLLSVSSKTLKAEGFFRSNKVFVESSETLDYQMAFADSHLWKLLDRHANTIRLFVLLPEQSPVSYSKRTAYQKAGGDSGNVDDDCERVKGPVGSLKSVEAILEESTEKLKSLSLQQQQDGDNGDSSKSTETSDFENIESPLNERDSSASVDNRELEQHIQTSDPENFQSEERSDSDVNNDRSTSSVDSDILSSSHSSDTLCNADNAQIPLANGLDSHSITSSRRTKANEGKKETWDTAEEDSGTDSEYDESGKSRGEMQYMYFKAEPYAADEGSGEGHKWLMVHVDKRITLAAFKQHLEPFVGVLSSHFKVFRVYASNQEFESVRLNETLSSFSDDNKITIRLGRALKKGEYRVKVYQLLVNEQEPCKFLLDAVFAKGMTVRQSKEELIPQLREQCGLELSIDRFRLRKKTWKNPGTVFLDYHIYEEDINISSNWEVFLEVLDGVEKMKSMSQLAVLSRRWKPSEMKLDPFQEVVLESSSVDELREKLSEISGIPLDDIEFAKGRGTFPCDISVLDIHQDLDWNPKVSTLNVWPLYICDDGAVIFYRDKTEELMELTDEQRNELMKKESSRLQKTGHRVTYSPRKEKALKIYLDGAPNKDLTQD
Summary of the method: as §1

USP48 = target: T3, USP48 (UniProt Q86UV5)
T3 sequence (whole entry): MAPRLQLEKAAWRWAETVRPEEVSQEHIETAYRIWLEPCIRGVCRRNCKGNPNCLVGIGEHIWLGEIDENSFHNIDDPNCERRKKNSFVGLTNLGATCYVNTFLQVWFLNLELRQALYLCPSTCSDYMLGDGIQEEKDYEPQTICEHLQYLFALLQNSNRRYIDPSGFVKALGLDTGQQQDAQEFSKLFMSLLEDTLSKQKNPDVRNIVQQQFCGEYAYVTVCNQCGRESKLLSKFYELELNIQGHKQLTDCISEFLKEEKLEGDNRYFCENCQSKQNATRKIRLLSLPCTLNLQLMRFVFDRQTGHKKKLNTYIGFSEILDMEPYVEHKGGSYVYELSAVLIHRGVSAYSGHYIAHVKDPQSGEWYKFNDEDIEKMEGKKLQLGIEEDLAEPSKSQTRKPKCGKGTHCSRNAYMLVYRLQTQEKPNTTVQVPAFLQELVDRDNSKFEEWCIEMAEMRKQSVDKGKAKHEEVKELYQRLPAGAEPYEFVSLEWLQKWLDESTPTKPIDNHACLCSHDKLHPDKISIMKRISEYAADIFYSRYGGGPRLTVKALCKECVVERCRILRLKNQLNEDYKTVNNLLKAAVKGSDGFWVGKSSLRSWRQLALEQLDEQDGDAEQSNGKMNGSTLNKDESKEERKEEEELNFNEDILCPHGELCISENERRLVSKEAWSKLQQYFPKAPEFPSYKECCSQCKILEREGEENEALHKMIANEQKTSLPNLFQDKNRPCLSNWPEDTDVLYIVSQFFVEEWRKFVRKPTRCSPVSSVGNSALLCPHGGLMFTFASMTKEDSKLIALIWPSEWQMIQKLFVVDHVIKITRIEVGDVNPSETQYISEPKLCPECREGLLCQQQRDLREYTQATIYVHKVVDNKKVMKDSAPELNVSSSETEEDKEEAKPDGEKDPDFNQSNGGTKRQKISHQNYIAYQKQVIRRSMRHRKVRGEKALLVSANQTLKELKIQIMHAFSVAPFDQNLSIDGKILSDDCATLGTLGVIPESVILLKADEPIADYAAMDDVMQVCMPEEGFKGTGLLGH
Summary of the method: as §1

USP5 = target: T4, USP5 (UniProt P45974)
T4 sequence (whole entry): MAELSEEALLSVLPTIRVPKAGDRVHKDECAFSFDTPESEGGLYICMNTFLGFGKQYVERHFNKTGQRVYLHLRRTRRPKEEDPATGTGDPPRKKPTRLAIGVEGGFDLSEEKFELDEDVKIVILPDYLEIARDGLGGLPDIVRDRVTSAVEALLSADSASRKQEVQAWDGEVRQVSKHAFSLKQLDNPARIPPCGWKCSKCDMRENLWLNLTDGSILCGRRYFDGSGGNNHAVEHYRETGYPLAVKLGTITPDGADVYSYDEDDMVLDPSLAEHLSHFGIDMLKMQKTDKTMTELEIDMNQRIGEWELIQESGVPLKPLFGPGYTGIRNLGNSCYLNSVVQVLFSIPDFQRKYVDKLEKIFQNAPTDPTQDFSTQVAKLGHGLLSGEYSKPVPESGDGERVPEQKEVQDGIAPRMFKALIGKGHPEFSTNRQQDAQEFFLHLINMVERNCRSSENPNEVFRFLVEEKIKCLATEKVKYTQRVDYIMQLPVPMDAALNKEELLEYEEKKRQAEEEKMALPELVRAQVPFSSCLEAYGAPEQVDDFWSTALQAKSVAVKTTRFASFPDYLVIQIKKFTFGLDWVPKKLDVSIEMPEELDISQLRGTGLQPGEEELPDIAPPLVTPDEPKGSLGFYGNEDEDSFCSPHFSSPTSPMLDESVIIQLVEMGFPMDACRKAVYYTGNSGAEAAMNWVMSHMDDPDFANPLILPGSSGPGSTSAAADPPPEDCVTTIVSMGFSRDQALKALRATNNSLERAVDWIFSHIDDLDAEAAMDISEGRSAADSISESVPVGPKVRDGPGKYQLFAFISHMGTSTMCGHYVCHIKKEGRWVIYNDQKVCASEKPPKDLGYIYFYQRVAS
Summary of the method: as §1

USP54 = USP54 (UniProt Q70EL1)
Summary of the method: as §1

USP7 = USP7 (UniProt Q93009)
Summary of the method: as §1

USP8 = target: T5, USP8 (UniProt P40818)
T5 sequence (whole entry): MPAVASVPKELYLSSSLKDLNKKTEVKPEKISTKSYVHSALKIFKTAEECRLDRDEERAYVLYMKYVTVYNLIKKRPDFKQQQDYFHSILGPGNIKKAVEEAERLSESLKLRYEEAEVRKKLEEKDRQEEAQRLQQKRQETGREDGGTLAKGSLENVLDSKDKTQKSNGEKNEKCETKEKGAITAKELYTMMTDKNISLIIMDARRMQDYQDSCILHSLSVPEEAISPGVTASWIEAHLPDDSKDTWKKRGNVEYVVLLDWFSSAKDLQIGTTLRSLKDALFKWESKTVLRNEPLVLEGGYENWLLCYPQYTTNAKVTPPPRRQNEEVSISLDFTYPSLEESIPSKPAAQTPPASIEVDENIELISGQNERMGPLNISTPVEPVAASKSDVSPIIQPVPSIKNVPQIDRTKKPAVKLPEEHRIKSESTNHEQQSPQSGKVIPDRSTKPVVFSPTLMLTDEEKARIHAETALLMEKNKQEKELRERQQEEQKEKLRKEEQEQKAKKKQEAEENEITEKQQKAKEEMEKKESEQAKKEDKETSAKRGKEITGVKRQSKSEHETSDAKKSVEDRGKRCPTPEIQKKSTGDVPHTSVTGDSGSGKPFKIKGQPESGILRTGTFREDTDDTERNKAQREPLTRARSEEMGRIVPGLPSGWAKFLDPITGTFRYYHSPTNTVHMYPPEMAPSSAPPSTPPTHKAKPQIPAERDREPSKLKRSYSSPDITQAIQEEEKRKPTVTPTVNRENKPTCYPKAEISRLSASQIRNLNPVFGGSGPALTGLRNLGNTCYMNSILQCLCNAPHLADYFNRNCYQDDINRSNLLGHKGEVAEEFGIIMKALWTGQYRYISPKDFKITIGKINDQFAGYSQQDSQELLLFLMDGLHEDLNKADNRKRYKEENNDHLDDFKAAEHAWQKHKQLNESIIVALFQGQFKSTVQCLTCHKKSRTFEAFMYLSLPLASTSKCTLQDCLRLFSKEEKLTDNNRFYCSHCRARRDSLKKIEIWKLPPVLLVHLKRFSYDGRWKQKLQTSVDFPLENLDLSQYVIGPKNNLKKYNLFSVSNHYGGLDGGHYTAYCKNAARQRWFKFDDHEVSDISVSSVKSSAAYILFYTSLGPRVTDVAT
Summary of the method: as §1

USP9X = USP9X (UniProt Q93008)
Summary of the method: as §1

UniProt O00487 = target: UniProt O00487
Summary of the method: as §1

Measured: log2 ratio of Biotin-Ahx-Ub-VS probe labelling

Sequence of USP7 (Q93009 whole entry, looked up): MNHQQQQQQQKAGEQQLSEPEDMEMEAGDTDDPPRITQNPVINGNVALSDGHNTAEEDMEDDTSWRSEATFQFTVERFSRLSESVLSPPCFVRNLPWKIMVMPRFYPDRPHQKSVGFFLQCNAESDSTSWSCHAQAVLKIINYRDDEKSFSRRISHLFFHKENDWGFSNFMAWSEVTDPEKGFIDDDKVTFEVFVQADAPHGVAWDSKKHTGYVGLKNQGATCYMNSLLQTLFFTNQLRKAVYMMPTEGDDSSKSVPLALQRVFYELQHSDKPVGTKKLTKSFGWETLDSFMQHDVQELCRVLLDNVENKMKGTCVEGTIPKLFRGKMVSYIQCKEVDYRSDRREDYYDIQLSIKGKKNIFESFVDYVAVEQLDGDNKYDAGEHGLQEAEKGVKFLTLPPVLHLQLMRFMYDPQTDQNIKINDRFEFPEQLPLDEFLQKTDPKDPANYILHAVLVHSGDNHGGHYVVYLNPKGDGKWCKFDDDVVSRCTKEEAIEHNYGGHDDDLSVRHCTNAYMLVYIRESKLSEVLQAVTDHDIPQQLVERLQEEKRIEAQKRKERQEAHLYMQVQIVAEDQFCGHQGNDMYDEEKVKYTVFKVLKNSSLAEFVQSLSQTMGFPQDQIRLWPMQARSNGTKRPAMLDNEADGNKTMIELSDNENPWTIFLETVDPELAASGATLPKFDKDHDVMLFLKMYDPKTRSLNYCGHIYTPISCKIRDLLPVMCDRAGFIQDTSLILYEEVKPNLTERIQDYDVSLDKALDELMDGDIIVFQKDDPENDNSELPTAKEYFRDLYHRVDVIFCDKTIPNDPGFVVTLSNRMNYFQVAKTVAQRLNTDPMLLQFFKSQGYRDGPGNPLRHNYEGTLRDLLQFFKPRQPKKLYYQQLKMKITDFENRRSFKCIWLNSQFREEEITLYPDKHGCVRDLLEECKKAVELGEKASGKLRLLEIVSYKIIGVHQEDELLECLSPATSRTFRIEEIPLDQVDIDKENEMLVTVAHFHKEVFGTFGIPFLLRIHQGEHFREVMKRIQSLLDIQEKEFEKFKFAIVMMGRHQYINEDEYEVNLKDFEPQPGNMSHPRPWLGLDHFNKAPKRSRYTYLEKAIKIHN
Sequence of USP54 (Q70EL1 whole entry): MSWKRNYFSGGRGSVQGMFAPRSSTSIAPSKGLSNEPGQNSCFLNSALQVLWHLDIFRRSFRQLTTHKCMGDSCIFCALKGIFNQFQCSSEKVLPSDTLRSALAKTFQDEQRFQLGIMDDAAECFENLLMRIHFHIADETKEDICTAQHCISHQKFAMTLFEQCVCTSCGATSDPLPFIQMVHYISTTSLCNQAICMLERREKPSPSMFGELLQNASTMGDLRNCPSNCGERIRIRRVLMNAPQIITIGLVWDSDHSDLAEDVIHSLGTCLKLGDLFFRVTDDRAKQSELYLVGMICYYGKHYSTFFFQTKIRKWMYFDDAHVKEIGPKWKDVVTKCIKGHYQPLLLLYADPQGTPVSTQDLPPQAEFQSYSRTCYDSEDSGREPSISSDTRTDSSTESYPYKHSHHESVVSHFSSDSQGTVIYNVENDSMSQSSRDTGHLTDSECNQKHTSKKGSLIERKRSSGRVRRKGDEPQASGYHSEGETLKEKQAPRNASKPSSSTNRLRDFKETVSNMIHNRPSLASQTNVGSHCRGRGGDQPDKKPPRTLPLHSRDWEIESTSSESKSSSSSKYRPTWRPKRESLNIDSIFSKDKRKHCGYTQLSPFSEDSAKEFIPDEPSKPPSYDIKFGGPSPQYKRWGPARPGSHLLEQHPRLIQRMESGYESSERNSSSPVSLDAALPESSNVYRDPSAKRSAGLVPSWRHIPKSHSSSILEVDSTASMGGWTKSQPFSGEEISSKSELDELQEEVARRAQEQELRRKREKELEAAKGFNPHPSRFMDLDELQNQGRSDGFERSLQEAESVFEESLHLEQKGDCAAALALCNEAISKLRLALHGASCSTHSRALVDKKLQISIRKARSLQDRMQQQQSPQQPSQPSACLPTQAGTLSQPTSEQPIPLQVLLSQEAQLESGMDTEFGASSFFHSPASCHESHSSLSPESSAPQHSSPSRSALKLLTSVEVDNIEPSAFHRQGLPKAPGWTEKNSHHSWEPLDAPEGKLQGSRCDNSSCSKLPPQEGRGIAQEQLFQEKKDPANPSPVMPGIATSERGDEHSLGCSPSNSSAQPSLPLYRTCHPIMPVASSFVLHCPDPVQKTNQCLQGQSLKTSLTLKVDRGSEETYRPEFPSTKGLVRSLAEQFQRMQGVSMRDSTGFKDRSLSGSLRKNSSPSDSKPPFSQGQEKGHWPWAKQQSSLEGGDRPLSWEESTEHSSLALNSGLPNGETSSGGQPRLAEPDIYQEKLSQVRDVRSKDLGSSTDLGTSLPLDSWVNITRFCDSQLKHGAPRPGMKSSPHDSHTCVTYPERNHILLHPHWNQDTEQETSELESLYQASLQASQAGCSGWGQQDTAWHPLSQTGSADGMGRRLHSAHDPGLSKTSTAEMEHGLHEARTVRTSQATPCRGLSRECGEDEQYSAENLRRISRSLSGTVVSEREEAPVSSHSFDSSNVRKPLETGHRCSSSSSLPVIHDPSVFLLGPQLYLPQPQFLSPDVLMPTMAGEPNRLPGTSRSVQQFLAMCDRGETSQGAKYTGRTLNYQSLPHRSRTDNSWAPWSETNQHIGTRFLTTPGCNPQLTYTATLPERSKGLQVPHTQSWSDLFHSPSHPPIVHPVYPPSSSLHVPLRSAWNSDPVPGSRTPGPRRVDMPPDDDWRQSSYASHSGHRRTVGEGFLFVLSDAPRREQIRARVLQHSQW
Sequence of USP46 (P62068 whole entry): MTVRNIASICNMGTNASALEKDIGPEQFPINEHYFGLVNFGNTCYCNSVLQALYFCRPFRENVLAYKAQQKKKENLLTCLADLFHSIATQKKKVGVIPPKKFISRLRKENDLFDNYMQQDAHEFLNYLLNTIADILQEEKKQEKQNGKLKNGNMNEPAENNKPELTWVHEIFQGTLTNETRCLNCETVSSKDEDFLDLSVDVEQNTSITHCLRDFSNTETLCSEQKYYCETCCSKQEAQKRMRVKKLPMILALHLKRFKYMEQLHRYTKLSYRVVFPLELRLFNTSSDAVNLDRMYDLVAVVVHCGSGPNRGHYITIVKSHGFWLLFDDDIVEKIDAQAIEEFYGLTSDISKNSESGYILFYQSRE
Sequence of UniProt O00487 (O00487 whole entry): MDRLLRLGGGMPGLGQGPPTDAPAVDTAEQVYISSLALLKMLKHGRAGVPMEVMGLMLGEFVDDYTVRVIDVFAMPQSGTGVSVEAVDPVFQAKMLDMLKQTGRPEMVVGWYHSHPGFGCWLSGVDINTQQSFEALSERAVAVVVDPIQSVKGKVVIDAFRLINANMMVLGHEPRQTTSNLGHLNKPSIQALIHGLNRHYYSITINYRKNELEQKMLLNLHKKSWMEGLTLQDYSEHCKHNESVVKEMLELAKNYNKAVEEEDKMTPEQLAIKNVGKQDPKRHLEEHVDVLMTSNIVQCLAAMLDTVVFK

O=C(CCl)N1CCOC2(CCC2)C1
inactive: USP42 0.183 | USP46 0.171 | USP47 -0.386 | USP48 -0.474 | USP5 0.109 | USP54 -0.395 | USP7 0.0903 | USP8 -0.347 | USP9X 0.105 | UniProt O00487 -0.0639

Reference: the supplement of paper PMC11732987, “Enantioselective OTUD7B fragment discovery through chemoproteomics screening and high-throughput optimisation” (Communications Chemistry, 2025)
